Data taken from PubChem BioAssay AID1159580 (chemical genetic matrix, 2015).
Screen size: about 5,500 compounds; about 2,000 (36%) were called active. Another 18% or so got no clear call; they are omitted. No stated cut-off is given here; in the data, active means normalized growth mostly below about 0.91 (no sharp cut-off); inconclusive means no clear call, values can overlap the other calls; inactive means mostly above about 0.92. The list shows a part of the results.

Experiment: chemical genetic growth profiling, strain panel (AID 1159580);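 further: tested at 20 µM; growth read once vehicle control cultures reached saturation at 30 °C; 1 = growth at the plate median or of vehicle wells; lower values mean less growth of the strain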
Conditions: growth OD
[1] = S. cerevisiae deletion strains, locus YAL013W, strain DEP1, active compounds read low
[2] = S. cerevisiae deletion strains, locus YGR078C, strain PAC10, active compounds read low
[3] = S. cerevisiae deletion strains, locus YNL153C, strain GIM3, active compounds read low
[4] = S. cerevisiae deletion strains, locus YPL241C, strain CIN2, active compounds read low

Measured: normalized growth

C=CCn1c(=O)c2c(nc(-c3ccc(S(=O)(=O)O)cc3)n2C)n(C)c1=O
inactive: [1] 0.982 | S. cerevisiae deletion strains, locus YAL040C, strain CLN3, active compounds read low 0.965 | S. cerevisiae deletion strains, locus YCL061C, strain MRC1 (second series), active compounds read low 0.985 | S. cerevisiae deletion strains, locus YDR363W, strain ESC2, active compounds read low 1.07 | S. cerevisiae deletion strains, locus YER002W, strain NOP16, active compounds read low 1.01 | [2] 0.997 | [3] 1.01 | S. cerevisiae deletion strains, locus YNL175C, strain NOP13, active compounds read low 1 | S. cerevisiae deletion strains, locus YNL197C, strain WHI3, active compounds read low 0.987 | S. cerevisiae deletion strains, locus YNL224C, strain SQS1, active compounds read low 0.99 | S. cerevisiae deletion strains, locus YOR083W, strain WHI5 (second series), active compounds read low 1.03 | [4] 0.979

CCOP(=S)(OCC)Oc1cc(C)nc(C(C)C)n1
inactive: [1] 0.978 | S. cerevisiae deletion strains, locus YBR021W, strain FUR4, active compounds read low 1.03 | S. cerevisiae deletion strains, locus YBR229C, strain ROT2, active compounds read low 0.955 | S. cerevisiae deletion strains, locus YCL029C, strain bik1, active compounds read low 0.985 | S. cerevisiae deletion strains, locus YDL035C, strain GPR1, active compounds read low 0.946 | S. cerevisiae deletion strains, locus YDL074C, strain BRE1, active compounds read low 0.901 | S. cerevisiae deletion strains, locus YDL101C, strain DUN1, active compounds read low 0.96 | S. cerevisiae deletion strains, locus YDL134C, strain PPH21, active compounds read low 0.995 | S. cerevisiae deletion strains, locus YDL185W, strain tfp1, active compounds read low 0.972 | S. cerevisiae deletion strains, locus YDL192W, strain arf1, active compounds read low 0.985 | S. cerevisiae deletion strains, locus YDR101C, strain arx1, active compounds read low 1 | S. cerevisiae deletion strains, locus YDR150W, strain NUM1, active compounds read low 0.984 | S. cerevisiae deletion strains, locus YDR162C, strain NBP2, active compounds read low 0.976 | S. cerevisiae deletion strains, locus YDR318W, strain mcm21, active compounds read low 0.98 | S. cerevisiae deletion strains, locus YDR388W, active compounds read low 0.991 | S. cerevisiae deletion strains, locus YDR502C, strain sam2, active compounds read low 0.994 | S. cerevisiae deletion strains, locus YEL061C, strain CIN8, active compounds read low 0.989 | S. cerevisiae deletion strains, locus YER110C, active compounds read low 0.981 | S. cerevisiae deletion strains, locus YER155C, strain BEM2, active compounds read low 0.996 | S. cerevisiae deletion strains, locus YER167W, strain BCK2, active compounds read low 0.99 | S. cerevisiae deletion strains, locus YGL078C, strain dbp3, active compounds read low 0.995 | S. cerevisiae deletion strains, locus YGL086W, strain mad1, active compounds read low 0.989 | S. cerevisiae deletion strains, locus YGL248W, strain PDE1, active compounds read low 0.961 | [2] 0.976 | S. cerevisiae deletion strains, locus YGR135W, strain pre9, active compounds read low 0.995 | S. cerevisiae deletion strains, locus YGR229C, strain SMI1, active compounds read low 0.991 | S. cerevisiae deletion strains, locus YGR252W, strain gcn5, active compounds read low 0.998 | S. cerevisiae deletion strains, locus YHR030C, strain SLT2, active compounds read low 0.988 | S. cerevisiae deletion strains, locus YHR079C, strain IRE1 (second series), active compounds read low 0.994 | S. cerevisiae deletion strains, locus YHR094C, strain hxt1, active compounds read low 0.996 | S. cerevisiae deletion strains, locus YHR129C, strain ARP1, active compounds read low 0.977 | S. cerevisiae deletion strains, locus YHR200W, strain rpn10, active compounds read low 0.993 | S. cerevisiae deletion strains, locus YIL066C, strain RNR3, active compounds read low 0.979 | S. cerevisiae deletion strains, locus YIL073C, strain SPO22, active compounds read low 1.01 | S. cerevisiae deletion strains, locus YIL125W, strain kgd1, active compounds read low 0.993 | S. cerevisiae deletion strains, locus YIR030C, strain dcg1, active compounds read low 0.995 | S. cerevisiae deletion strains, locus YJL095W, strain BCK1, active compounds read low 0.973 | S. cerevisiae deletion strains, locus YJL134W, strain LCB3, active compounds read low 0.982 | S. cerevisiae deletion strains, locus YJL168C, strain set2, active compounds read low 0.987 | S. cerevisiae deletion strains, locus YJL187C, strain SWE1 (second series), active compounds read low 0.978 | S. cerevisiae deletion strains, locus YJR043C, strain POL32, active compounds read low 0.991 | S. cerevisiae deletion strains, locus YJR075W, strain HOC1, active compounds read low 0.977 | S. cerevisiae deletion strains, locus YKL009W, strain mrt4, active compounds read low 0.949 | S. cerevisiae deletion strains, locus YKL068W, active compounds read low 0.993 | S. cerevisiae deletion strains, locus YKL085W, strain MDH1 (second series), active compounds read low 0.988 | S. cerevisiae deletion strains, locus YKL085W, strain MDH1, active compounds read low 0.988 | S. cerevisiae deletion strains, locus YKL190W, strain CNB1, active compounds read low 0.993 | S. cerevisiae deletion strains, locus YKR001C, strain vps1, active compounds read low 0.999 | S. cerevisiae deletion strains, locus YLR039C, strain RIC1, active compounds read low 0.966 | S. cerevisiae deletion strains, locus YLR058C, strain SHM2, active compounds read low 0.971 | S. cerevisiae deletion strains, locus YLR102C, strain apc9, active compounds read low 0.987 | S. cerevisiae deletion strains, locus YLR262C, strain YPT6, active compounds read low 0.946 | S. cerevisiae deletion strains, locus YLR268W, strain sec22, active compounds read low 0.993 | S. cerevisiae deletion strains, locus YLR330W, strain CHS5, active compounds read low 0.989 | S. cerevisiae deletion strains, locus YLR342W, strain FKS1 (second series), active compounds read low 0.975 | S. cerevisiae deletion strains, locus YLR371W, strain rom2, active compounds read low 0.995 | S. cerevisiae deletion strains, locus YLR418C, strain cdc73, active compounds read low 0.959 | S. cerevisiae deletion strains, locus YML016C, strain PPZ1, active compounds read low 0.993 | S. cerevisiae deletion strains, locus YML032C, strain rad52, active compounds read low 0.989 | S. cerevisiae deletion strains, locus YML124C, strain tub3, active compounds read low 0.998 | S. cerevisiae deletion strains, locus YMR078C, strain ctf18, active compounds read low 0.991 | S. cerevisiae deletion strains, locus YMR223W, strain ubp8, active compounds read low 0.988 | S. cerevisiae deletion strains, locus YMR263W, strain SAP30, active compounds read low 0.98 | S. cerevisiae deletion strains, locus YMR307W, strain GAS1, active compounds read low 0.976 | S. cerevisiae deletion strains, locus YNL067W, strain RPL9B, active compounds read low 0.972 | S. cerevisiae deletion strains, locus YNL128W, strain TEP1, active compounds read low 0.957 | [3] 0.984 | S. cerevisiae deletion strains, locus YNL233W, strain BNI4, active compounds read low 0.984 | S. cerevisiae deletion strains, locus YNL250W, strain rad50, active compounds read low 0.984 | S. cerevisiae deletion strains, locus YNL271C, strain bni1, active compounds read low 0.992 | S. cerevisiae deletion strains, locus YNL298W, strain CLA4, active compounds read low 0.995 | S. cerevisiae deletion strains, locus YNL307C, strain MCK1, active compounds read low 0.998 | S. cerevisiae deletion strains, locus YNL322C, strain KRE1, active compounds read low 0.978 | S. cerevisiae deletion strains, locus YNR052C, strain pop2, active compounds read low 0.99 | S. cerevisiae deletion strains, locus YOL006C, strain TOP1, active compounds read low 0.967 | S. cerevisiae deletion strains, locus YOL012C, strain htz1 0.881 | S. cerevisiae deletion strains, locus YOL147C, strain pex11, active compounds read low 0.998 | S. cerevisiae deletion strains, locus YOR061W, strain CKA2, active compounds read low 0.967 | S. cerevisiae deletion strains, locus YOR069W, strain VPS5, active compounds read low 0.989 | S. cerevisiae deletion strains, locus YOR136W, strain idh2, active compounds read low 0.986 | S. cerevisiae deletion strains, locus YOR144C, strain elg1, active compounds read low 0.995 | S. cerevisiae deletion strains, locus YOR184W, strain ser1, active compounds read low 0.987 | S. cerevisiae deletion strains, locus YOR316C, strain cot1, active compounds read low 0.975 | S. cerevisiae deletion strains, locus YPL055C, strain LGE1, active compounds read low 0.956 | [4] 0.989 | S. cerevisiae deletion strains, locus YPR119W, strain clb2, active compounds read low 0.997 | S. cerevisiae deletion strains, locus YPR141C, strain kar3, active compounds read low 0.984 | S. cerevisiae deletion strains, locus YPR163C, strain tif3, active compounds read low 1 | S. cerevisiae deletion strains, locus YPR167C, strain met16, active compounds read low 0.987 | S. cerevisiae deletion strains, strain wtn01, active compounds read low 1 | S. cerevisiae strains, strain wild type, active compounds read low 0.987
